Screening data (PubChem BioAssay)
Only some compounds are listed: those with a hit (about 18% of all), similar ones and a draw of the others.
TDP1 cell CPT: DT40-hTDP1 cell growth loss with CPT. chicken DT40 Tdp1-/-;hTDP1 cells + 20 nM CPT, ATP luminescence, 48 h. Potency, µM (series often up to 46.2 µM), actives largely listed as inhibitors. actives 12% (n = 420,000); further: nearly all actives have a fitted effect of over 55% in size
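Cell growth measured by CellTiter-Glo luminescence after a minimum 48 h, 37 C compound exposure with 20 nM CPT in Tdp1-knockout DT40 cells stably expressing hTDP1, seeded 400/well; qHTS titration format.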
VDR inh: blocks the human vitamin D receptor; VDR-SRC2-3 peptide fluorescence polarization, 2 h; P11473; Potency, µM, most hits filed as inhibitors; actives 0.93% (n = 400,000)
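The screen uses fluorescence polarization to detect compounds that interfere with recruitment of the SRC2-3 coactivator peptide to VDR; plates are read after 2 h at room temperature.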
GCN5L2 inh: inhibitors of human GCN5L2 histone acetyltransferase; Q92830; GCN5L2 HAT assay, ThioGlo1 CoA-SH fluorescence; Potency, µM (top dose mostly 58.9 µM), hits mostly inhibitors; actives 0.21% (n = 390,000)
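GCN5L2 (20nM final) in 50mM HEPES, 0.1mM EDTA pH 7.5, 0.01% Tween-20 was preincubated 15 min at room temperature with compound, then given ThioGlo1 (50uM), H3(1-25) peptide (75uM) and acetyl-CoA (70uM); CoA-thiol fluorescence (Ex340/Em540) was read at 0 and 20 min.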
PLK1 PBD inh: blocks phosphopeptide binding to human PLK1 polo-box domain | Potency, µM, actives largely listed as inhibitors | actives 2.8% (n = 360,000) | P53350 | AID 720504 | Plk1 PBD binding of FITC phosphopeptide, fluorescence polarization; further: series mostly up to about 57 µM; nearly all actives have a fitted effect of over 65% in size
TDP1 block: TDP1 (human) enzyme inhibition; AID 485290; recombinant TDP1, AlphaScreen DNA substrate cleavage; Q9NUW8; Potency, µM (titrated, usually from 130 µM), most hits filed as inhibitors; actives 0.28% (n = 350,000); further: nearly all actives have a fitted effect of over 40% in size
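Recombinant E. coli-expressed Tdp1 (1 nM) preincubated with compound 15 min at RT, then 5'-biotin/3'-phosphotyrosine-FITC DNA substrate (15 nM) added for 5 min. AlphaScreen beads (10 ug/ml) added, 10 min RT; tyrosine-FITC cleavage read as signal loss.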
TDP1 cell noCPT: qHTS for Inhibitors of human tyrosyl-DNA phosphodiesterase 1 (TDP1): qHTS in cells in absence of CPT; DT40 Tdp1-/- hTDP1 cells, no CPT, ATP luminescence, 48 h; Potency, µM (titrated, usually from 46.2 µM), hits mostly inhibitors; actives 15% (n = 420,000); further: nearly all actives have a fitted effect of over 55% in size
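Luminescent ATP content (CellTiter-Glo) served as the growth readout. Knockout chicken DT40 cells expressing human TDP1 were exposed to compounds without camptothecin for a minimum 48 hr at 37 °C.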
Numbers stand for hits; n = inactive; u = inconclusive; x = no result given; [ ] = dose if it differs, or a comment. The call rests on the fitted dose curve; in most records, active means well fitted curve in the direction sought with a large enough effect; inconclusive means small, poorly fitted or top-dose-only effect, or another doubt; inactive means no such curve, though single readings can be large; an effect the other way counts as inactive or inconclusive.

SMILES	TDP1 cell CPT	VDR inh	GCN5L2 inh	PLK1 PBD inh	TDP1 block	TDP1 cell noCPT
Cn1c(Cl)cnc1C1CC(=O)c2cc(Cl)ccc2O1 (centres undefined)	4.1µM	79µM	n	n	n	2.6µM
CCCCCCNC(=O)CCCCCNS(=O)(=O)c1ccc(Br)cc1	n	n	n	n	n	u
Cc1cc(C)nc(NC(=NCCc2c[nH]c3ccccc23)NC(=O)Nc2ccccc2)n1	u	n	n	n	n	18µM
CC(=O)N(c1ccccc1)C1CC(C)N(C(=O)c2ccccc2)c2ccccc21 (centres undefined)	8.2µM	n	n	n	x	7.3µM
N#CN1CCC(NS(=O)(=O)c2cccc(C(F)(F)F)c2)CC1	x	x	x	x	n	x
Cc1cc(C(=O)COC(=O)c2ccc[nH]c2=O)c(C)n1-c1ccc(Br)cc1	n	n	n	n	n	n
CCOC(=O)c1ccc(NC(=O)c2ncn3c2C(=O)N[C@H](C)C3)cc1	n	x	x	n	x	n
COc1ccccc1NS(=O)(=O)c1cccc(C(=O)N/N=C/c2ccc(NC(C)=O)cc2)c1	n	n	n	n	n	n
Cc1ccccc1CNC(=O)C1CCN(c2nnc(C)c3c(C)n(-c4ccccc4)nc23)CC1	u	n	n	x	n	u
O=C(NCc1ccc(F)cc1)c1cc(C2CCCN(C(=O)C3CCCCC3)C2)on1 (centres undefined)	26µM	x	x	n	x	u
C#CCN(C[C@@H]1[C@@H](OC(=O)NCC2CCCCC2)[C@@H](OC(=O)NCC2CCCCC2)CN(C(=O)OC(C)C)N1C(=O)OC(C)C)S(=O)(=O)c1ccc(C)cc1	9.2µM	x	x	n	x	7.3µM
CCOc1ccc(-c2nc(C#N)c(N3CCN(C)CC3)o2)cc1	n	n	n	n	n	n
COc1ccc(NC(=O)CC2C(=O)N(c3ccc(C)cc3)C(=O)N2Cc2cccnc2)cc1 (centres undefined)	n	n	n	x	n	u
COc1cc(C=O)c([N+](=O)[O-])cc1OC	x	x	x	x	n	x
Cc1noc(C)c1CSc1nc2sc3c(c2c(=O)n1C)CCCC3	12µM	n	n	n	n	u
COc1ccc([C@@H]2C[C@H]3[C@@H](CN2S(=O)(=O)c2ccccc2)C(=O)C[C@@H](c2ccc(C)cc2)N3S(=O)(=O)c2ccc(C)cc2)cc1	n	x	x	n	x	u
CC(=O)OC1COC(OC(C)=O)CO1 (centres undefined)	n	n	x	n	x	n
CC(/C=C1\SC(=S)N(C(C(=O)O)C(C)C)C1=O)=C\c1ccccc1 (centres undefined)	n	u	n	24µM	n	n
COC(=O)CNC(=O)/C=C/c1ccc(OC)cc1	n	n	n	n	n	n
CC1(C(=O)NS(=O)(=O)C2CC2)CCCN(C(=O)c2cccs2)C1 (centres undefined)	5.2µM	x	x	n	x	6.5µM
CCC1CN(CC(=O)N(C)Cc2nc3ccccc3[nH]2)Cc2cc(OC)ccc2O1 (centres undefined)	n[9.04 µM]	x	x	x	x	n
O=CNc1cc(-c2ccc(C(=O)NC3CC3)cc2)cn2c(-c3ccc(F)c(Cl)c3)cnc12	18µM	x	x	u	x	13µM
CCc1cccc(C)c1NC(=S)NCc1cccn1C	21µM	n	n	n	n	u
CCNC(=S)Nc1ccc2c(c1)c(=O)n(C)n2-c1ccc(C(C)(C)C)cc1	26µM	x	x	u	x	u
Cc1ccccc1Nc1c(-c2ccccn2)nc2ccccn12	9.2µM	n	n	n	n	8.2µM
SMILES	TDP1 cell CPT	VDR inh	GCN5L2 inh	PLK1 PBD inh	TDP1 block	TDP1 cell noCPT
CCSc1nnc(NC(=O)c2ccccn2)s1	5µM	n	n	n	n	3.2µM
NC(=S)N/N=C/c1ccc(-c2cc(Cl)ccc2Cl)o1	2.6µM	n	n	n	n	3.3µM
Cn1c(SCc2ccc(Cl)cc2)nnc1-c1ccc2nonc2c1	n	n	n	n	n	u
O/N=C(\c1ccccc1)c1nccc2ccccc12	n	n	n	n	n	n
CCC(Oc1ccc(C)cc1)C(=O)Nc1ccccc1C(=O)N1CCOCC1 (centres undefined)	n	n	n	n	n	n
O=C(NC1CCCCC1)C(c1ccc2ncccc2c1)N(Cc1ccccc1)C(=O)c1cccs1 (centres undefined)	u	n	n	n	n	18µM
N#Cc1c(NC(=O)c2ccccc2)sc2c1CCC2	18µM	n	n	n	n	16µM
O=C(NC(=S)NCCC1=CCCCC1)c1ccccc1Br	u	n	u	u	n	16µM
CSC1=NC(C(Cl)(Cl)Cl)N=C(c2ccc(C)cc2)N1 (centres undefined)	0.82µM	n	n	n	n	0.58µM
COc1cccc(/C=C2/Sc3ccc(C(=O)NCCCN4CCCC4)cc3NC2=O)c1	18µM	n	n	n	n	21µM
O=C(CCCOc1ccc(Cl)cc1Cl)N/N=C/c1cccc([N+](=O)[O-])c1	u	n	n	27µM	n	n
COCCCn1c(SCC(=O)NC2CCCC2)nnc1-c1ccco1	n	n	n	n	n	n
COc1ccc(NCc2cc3cc(OC)ccc3[nH]c2=O)cc1	8.2µM	n	n	n	n	23µM
S=c1[nH]nc(-c2cc3c(s2)-c2ccccc2CC3)o1	u	u	u	21µM	n	n
CCOC(=O)c1ccc2nc(C)cc(Nc3ccc(OC(C)C)cc3)c2c1	23.1µM	n	n	x	x	18.4µM
COc1cccc(NC(=O)c2ccc3c(c2)CCN3S(C)(=O)=O)c1	u	n	n	n	n	u
COc1ccc(CCNC(=O)CCc2cn(Cc3ccccc3Cl)c3ccccc23)c(OC)c1	u	n	n	x	n	16µM
Cc1cc(NC(=O)Nc2cccc([N+](=O)[O-])c2)no1	n	n	n	n	n	n
COc1ccc(-c2cc(C(=O)NCC(c3ccccc3)N(C)C)c3ccccc3n2)cc1OC (centres undefined)	u	n	n	n	x	u
COC(=O)c1ccc(Oc2ccc(S(=O)(=O)N3CCCCC3)cc2N)cc1	u	n	n	n	x	16µM
CC(=O)N1CCc2cc(S(=O)(=O)CCC(=O)N3CCN(c4cc(C)ccc4C)CC3)ccc21	u	n	n	n	n	21µM
CC(C)OCCCNC1=C(Cl)C(=O)c2ccccc2C1=O	u	n	n	n	n	u
Cc1ccc(C)c(OCCCC(=O)Nc2ccccc2C(N)=O)c1	u	n	n	n	n	16µM
